# ELG1 repair inh = qHTS screen for small molecules that inhibit ELG1-dependent DNA repair in human embryonic kidney (HEK293T) cells expressing luciferase-tagged ELG1 | HEK293T ELG1-luciferase reporter, luminescence, 16 h; DNA damage induced by 5-fluorouridine | Potency, µM (highest dose often 46.1 µM), for inactives: at the highest dose activity change, negative = inhibition, usual class: inhibitors | 330,000 tested, 2.3% active | AID 504467, 2011; also: % is scaled to controls: 0 for no effect and ±100 for the full control effect; nearly all actives have a fitted effect of over 55% in size
#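 Overnight (16 hr) co-exposure of 2,000 cells/well to 5-fluorouridine and compound at 37 °C preceded detection. Luciferase was quantified via ONE-Glo luminescence; loss of signal denotes inhibition.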
# SW480 rereplic = A quantitative high throughput screen for small molecules that induce DNA re-replication in SW480 colon adenocarcinoma cells; 340,000 tested, 1.8% active; AID 624297, 2012; SW480 DNA re-replication, Hoechst DNA content imaging, 48 h; Potency, µM (highest dose often 46.1 µM), without a hit: at the highest dose re-replication activation, most hits filed as activators; also: % of control where 0% means no effect; nearly all actives have a fitted effect of over 55% in size
#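 SW480 cells exposed to compounds for 48 hr at 37 C, 5% CO2, then Hoechst-stained 40 min. Nuclear DNA content imaged by fluorescence scanning (405 nm excitation, 500-530 nm emission); re-replication scored as increased high-intensity nuclei.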
# RORg inh = qHTS for inhibitors of ROR gamma transcriptional activity; Drosophila S2 Gal4-RORgamma UAS-luciferase reporter, 20 h; Potency, µM (top dose mostly 53.6 µM), without a hit: at the highest dose activity change, negative = inhibition, usual class: inhibitors; 310,000 tested, 5.4% active; AID 2551, 2010; also: % is scaled to controls: 0 for no effect and ±100 for the full control effect; nearly all actives have a fitted effect of over 60% in size
# Target sequence (P51450 whole entry, looked up, the tested form may be a part): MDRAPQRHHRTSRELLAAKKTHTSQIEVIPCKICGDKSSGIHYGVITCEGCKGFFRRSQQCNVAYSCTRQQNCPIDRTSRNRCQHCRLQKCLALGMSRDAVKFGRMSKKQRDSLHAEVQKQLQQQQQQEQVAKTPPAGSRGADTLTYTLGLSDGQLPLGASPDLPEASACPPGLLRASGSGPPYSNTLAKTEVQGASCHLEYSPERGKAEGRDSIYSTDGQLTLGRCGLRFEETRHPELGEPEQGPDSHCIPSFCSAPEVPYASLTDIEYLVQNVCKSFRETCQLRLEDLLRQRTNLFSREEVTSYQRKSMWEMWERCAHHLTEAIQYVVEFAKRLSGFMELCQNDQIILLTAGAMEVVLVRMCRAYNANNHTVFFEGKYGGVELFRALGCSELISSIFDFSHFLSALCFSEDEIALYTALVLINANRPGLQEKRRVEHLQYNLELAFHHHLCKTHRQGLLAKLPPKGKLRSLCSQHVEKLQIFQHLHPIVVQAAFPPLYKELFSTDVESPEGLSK
#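 Using a luciferase readout, inhibitors were identified by reduced reporter activity in Drosophila cells coexpressing a copper-inducible Gal4–ROR gamma fusion and UAS-driven Photinus luciferase, incubated 20 hr after 700 uM copper sulfate.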
# MCF10A rereplic = A quantitative high throughput screen for small molecules that induce DNA re-replication in MCF 10a normal breast cells; MCF 10A DNA re-replication, Hoechst nuclear intensity, 48 h; Potency, µM (titrated, usually from 46.1 µM), for the others: at the top dose activity, positive = re-replication, usual class: activators; 350,000 tested, 2.9% active; AID 624296, 2012; also: % of control where 0% means no effect; nearly all actives have a fitted effect of over 50% in size
# Gal4-VP16 FLuc = VP16 counterscreen qHTS for inhibitors of ROR gamma transcriptional activity; Drosophila S2 Gal4-VP16 UAS-luciferase, luminescence, 20 h; Potency, µM (titrated, usually from 53.6 µM), for inactives: top-dose activity, negative = inhibition, hits mostly inhibitors; 310,000 tested, 3.5% active;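 also: Gal4-VP16 expression switched on by copper sulfate through the metallothionein promoter; % is scaled to controls: 0 for no effect and ±100 for the full control effect; nearly all actives have a fitted effect of over 50% in size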
# Numbers without * were called inactive; ? = inconclusive; · = not tested or not shown; [ ] = remark or other dose. In the library only some 10% were active in any assay of this set; here they are far more common. Calls follow the shape of the dose curve; as a rule, active = well fitted curve in the direction sought with a large enough effect; inconclusive = small, poorly fitted or top-dose-only effect, or another doubt; inactive = no such curve, though single readings can be large; an effect the other way counts as inactive or inconclusive. Potency is read from the fitted curve at half-maximal effect.
SMILES,ELG1 repair inh,SW480 rereplic,RORg inh,MCF10A rereplic,Gal4-VP16 FLuc
O=C1CS/C(=N/N=C/c2ccc(OS(=O)(=O)c3ccccc3)cc2)N1,-5%,-3%,-16%,0%,?
CCCC(=O)NC(Nc1c(C)n(C)n(-c2ccccc2)c1=O)C(Cl)(Cl)Cl (stereo unspecified),-2%,-6%,-9%,-5%,-2%
COc1cc(CCCN2CCNC[C@@H]2CC2CCCCC2)cc(OC)c1OC,11%,-9%,·,0%,·
O=C(Cc1ccsc1)Nc1ccccc1F,11%,-4%,-2%,28%,4%
COc1ccc2nc(N/C(N)=N/C(=S)Nc3cccc(C)c3)nc(C)c2c1,?,15%,3.5µM*,26%,4.5µM*
CN(C)CCC(=O)C(Cc1ccccc1)c1ccccc1 (stereo unspecified),·,?,·,4.1µM*,·
COc1ccc(C(=O)NC(=S)N2CC(C)OC(C)C2)cc1OC (stereo unspecified),1%,2%,7.9µM*,-1%,?
CCOC(=O)c1cnc(Nc2nc3ccccc3o2)nc1CSc1nnc(C)s1,·,0.65µM*,·,?,·
Cc1cc(C)c(-n2c(C)cc(/C=C3/NC(=O)NC3=O)c2C)c(C)c1,5%,0%,-1%,?,-2%
CCCCNC(=NCc1cccc(C(F)(F)F)c1)Nc1ccccc1,-6%,?,-1%,?,-4%
COCCn1c(SCC(=O)NC2CC2)nc2ccccc21,?,0%,·,17%,·
Cc1cc2c(cc1C)C(c1cc(Br)ccc1F)CC(=O)N2 (stereo unspecified),?,?,-40%,7.3µM*,?
O=C1OC(c2ccc(F)cc2)=C/C1=C\c1ccc([N+](=O)[O-])o1,12%,·,-40%,·,?
Cc1nc(-c2ccc(NC(=O)c3ccco3)cc2)cs1,?,-3%,3.5µM*,-5%,4.5µM*
COc1ccccc1CCNC(=O)c1cnn2c(C(F)F)cc(C)nc12,-6%,-9%,6%,-8%,15%
Cc1ccc(NC(=S)Nc2ccc(S(=O)(=O)Nc3ncccn3)cc2)c(C)c1,-1%,12%,13µM*,3%,-19%
N#Cc1ccc(-c2nc3ccccc3nc2-c2ccccc2)cc1C#N,16µM*,-7%,-9%,2%,-5%
COc1cccc(NC(=O)c2cc(C(=O)Nc3cccc(OC)c3)n(C)n2)c1,13µM*,1%[9.22 µM],37%,15%,-26%
CCOc1[nH]n(-c2ccccc2)c(=O)c1C=Nc1ccccc1,?,?,9%,23µM*,-4%
CC(C)c1c(C(=O)N/N=C/c2ccc(OCc3ccc(F)cc3)cc2)nnn1-c1nonc1N,?,-4%,-20%,-1%,-3%
COc1cc(OC)cc(C(=O)N/N=C(\C)CC(=O)Nc2ccccn2)c1,?,?,-33%,?,-13%
CN(N)C(=S)Nc1ccc(F)cc1,-8%,-3%,-3%,-1%,4%
CCCC(=O)Nc1cccc(NC(=O)c2ccc([N+](=O)[O-])cc2Cl)c1,?,-3%,-37%,-2%,-13%
O=C(CC1SC(N2CCCCC2)=NC1=O)Nc1ccc(C(=O)NCCc2ccc(F)cc2)cc1 (stereo unspecified),-19%,4%,·,22%,·
CNS(=O)(=O)c1cc(NC(=O)c2cnc(SC)n2-c2ccccc2)ccc1C,10%,-1%,?,0%,-5%
SMILES,ELG1 repair inh,SW480 rereplic,RORg inh,MCF10A rereplic,Gal4-VP16 FLuc
O=C(OCc1nc2ccccc2s1)c1cc2ccccc2oc1=O,?,·,?,·,4%
Cc1cccn2cc(-c3ccc(S(=O)(=O)N4CCCCC4)cc3)nc12,8%,2%,1%,21%,1%
COc1ccccc1CN(C)CC(=O)Nc1cccc2ccccc12,-8%,-16%,-8%,1%,-8%
CN(C)C(CN1C(=O)C2CC=CCC2C1=O)c1cn(C)c2ccccc12 (stereo unspecified),1%,4.1µM*,-38%,-1%,-2%
O=C1N/C(=C/c2ccc(N3CCOCC3)o2)C(=O)N1c1ccccc1,?,8.2µM*,5.6µM*,3.7µM*,1.6µM*
Cc1ccc(C(=O)NC(=S)Nc2cccc(NC(=O)c3ccccc3)c2)cc1[N+](=O)[O-],?,-27%,2.5µM*,5%,3.5µM*
CCOC(=O)C1(C/C(C)=N/NC(N)=O)CC(C)OC1=O (stereo unspecified),0%,-2%,2%,13%,?
COc1ccc(-c2cc(C(F)F)n3ncc(C(=O)n4ccnc4C)c3n2)cc1,-6%,?,32%,16µM*,-1%
CCSc1nnc(NC(=O)c2cccc(S(=O)(=O)N(C)c3ccc(C)cc3)c2)s1,3%,18µM*,16µM*,?,?
CCCn1ncc(C(=O)N(C)C2CCCN(Cc3ccccc3F)C2)c1C (stereo unspecified),-3%,2%,0%,3%,2%
CNC(=O)/C(C#N)=C/c1c(N2CCN(c3cccc(Cl)c3)CC2)nc2c(C)cccn2c1=O,21µM*,0%,1%,2.9µM*,-1%
Cc1ccc(Cl)cc1N1C(=O)CC(Sc2ncccn2)C1=O (stereo unspecified),-6%,?,20µM*,?,?
Cc1cc(C)cc(NC(=O)Nc2ccc(NC(=O)c3ccccc3O)cc2)c1,1%,21µM*,5%,18µM*,-10%
CCCCC[n+]1ccn(C2=C([O-])c3ccccc3C(=O)/C2=N\S(=O)(=O)c2ccccc2)c1,?,11µM*,?,19%,?
Cc1ccccc1OCc1nc2ccccc2c(=O)n1N,?,-3%,28%,1%,12%
CC(C)(C)C(=O)N1CCN(c2ccc(NC(=O)c3ccc4c(c3)OCCO4)cc2)CC1,16µM*,-19%,21%,?,2%
O=C(NCc1ccco1)c1ccc2nccnc2c1,-4%,-13%,15%,9%,-7%
O=C(CSc1ccc2nnc(CCNC(=O)c3ccccc3)n2n1)NCCc1ccccc1,0%,20%,-24%,-2%,4%
COc1ccc(C(C)=O)cc1CSc1nnc(-c2ccc(Cl)cc2)n1-c1ccccc1,?,10%[9.22 µM],?,?,16µM*
COc1ccc(NC(=O)C2CSC(C)(C)N2C=O)cc1 (stereo unspecified),-16%,9%,18%,-3%,11%
